HepG2 tox – qHTS for Inhibitors of TGF-b: Cytotox Counterscreen | Potency, µM (top dose mostly 46.1 µM), without a hit: top-dose activity change, negative = cytotoxicity, most hits filed as cytotoxic | HepG2 CAGA-GFP viability, ATP luminescence, 18 h | 410,000 tested, 0.76% active; note: potency is the fitted concentration of half-maximal effect
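CellTiter-Glo luminescence gave cytotoxicity after 18 hours at 37 degrees C. The cells were HepG2 CAGA-GFP in 1% FBS DMEM, stimulated with 500 pg/mL TGF-beta after compound addition. %Activity was normalised to no-cell wells (complete cell-killing) and DMSO (no toxicity), and curves were fitted and classified.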
DT40 TDP1 no CPT – qHTS for Inhibitors of human tyrosyl-DNA phosphodiesterase 1 (TDP1): qHTS in cells in absence of CPT; 420,000 tested, 15% active; DT40 Tdp1-/- hTDP1 cells, no CPT, ATP luminescence, 48 h; Potency, µM (highest dose often 46.2 µM), for inactives: at the top dose activity change, negative = growth inhibition, usual class: inhibitors; AID 686978, 2013; note: potency is the fitted concentration of half-maximal effect; % is set by controls: 0 for no effect and ±100 for the full control effect; nearly all actives have a fitted effect of over 55% in size
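A cellular qHTS used chicken DT40 cells lacking endogenous Tdp1 but carrying stably transfected human TDP1. Compounds were applied without camptothecin, and cell growth kinetics were judged by ATP-dependent luminescence after ≥48 hr.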
TGFb inhibitor – qHTS for Inhibitors of TGF-b; 410,000 tested, 1.2% active; HepG2 CAGA-GFP TGF-b/SMAD3 reporter, GFP fluorescence, 18 h; TGF-beta stimulated, 500 pg/mL final; Potency, µM (doses to about 46.1 µM), for inactives: top-dose activity, negative = inhibition, most hits filed as inhibitors; note: potency is the fitted concentration of half-maximal effect; % is set by controls: 0 for no effect and ±100 for the full control effect; nearly all actives have a fitted effect of over 65% in size
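HEPG2 CAGA-GFP cells (1000/well, DMEM with 1% FBS) were pre-incubated 2 h at 37 degrees C, given compound by pin tool, then stimulated with TGF-beta at 500 pg/mL final for 18 h before per-cell GFP fluorescence imaging.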
IL1B secr inh – qHTS for Inhibitors of Inflammasome Signaling: IL-1-beta AlphaLISA Primary Screen. THP-1 LPS/ATP IL-1B secretion, AlphaLISA, 16 h; stronger effect = lower value. AID 743279, 2014. 360,000 tested, 4.7% active. activity change, % at 57.5 µM; in the data active = activity change below about -50%; inconclusive = mostly about -30% to -49%; note: % is set by controls: 0 for no effect and ±100 for the full control effect
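Secreted IL-1B measured by AlphaLISA bead assay after 16 h compound exposure of THP-1 cells; compounds (final up to 57.5 uM) added 1 h before LPS (250 ng/mL) and ATP (1.25 mM) stimulation; lower signal means less secretion.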
DT40 TDP1 CPT – qHTS for Inhibitors of human tyrosyl-DNA phosphodiesterase 1 (TDP1): qHTS in cells in presence of CPT | chicken DT40 Tdp1-/-;hTDP1 cells + 20 nM CPT, ATP luminescence, 48 h | Potency, µM (top dose mostly 46.2 µM), inactives show at the highest dose activity change, negative = growth inhibition, actives largely listed as inhibitors | 420,000 tested, 12% active; note: potency is the fitted concentration of half-maximal effect; % is set by controls: 0 for no effect and ±100 for the full control effect; nearly all actives have a fitted effect of over 55% in size
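Cell growth measured by CellTiter-Glo luminescence after a minimum 48 h, 37 C compound exposure with 20 nM CPT in Tdp1-knockout DT40 cells stably expressing hTDP1, seeded 400/well; qHTS titration format.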
ASM inhibitor – Inhibitors of Secretory Acid Sphingomyelinase (S-ASM): qHTS. Sphingomyelin phosphodiesterase (Homo sapiens), P17405. placental ASM, HMU-PC fluorogenic substrate, 60 min. Potency, µM (titrated, usually from 57.5 µM), for the others: at the highest dose activity change, negative = inhibition, usual class: inhibitors. 340,000 tested, 0.006% active; note: potency is the fitted concentration of half-maximal effect
Target sequence (P17405 47-631 limits assumed): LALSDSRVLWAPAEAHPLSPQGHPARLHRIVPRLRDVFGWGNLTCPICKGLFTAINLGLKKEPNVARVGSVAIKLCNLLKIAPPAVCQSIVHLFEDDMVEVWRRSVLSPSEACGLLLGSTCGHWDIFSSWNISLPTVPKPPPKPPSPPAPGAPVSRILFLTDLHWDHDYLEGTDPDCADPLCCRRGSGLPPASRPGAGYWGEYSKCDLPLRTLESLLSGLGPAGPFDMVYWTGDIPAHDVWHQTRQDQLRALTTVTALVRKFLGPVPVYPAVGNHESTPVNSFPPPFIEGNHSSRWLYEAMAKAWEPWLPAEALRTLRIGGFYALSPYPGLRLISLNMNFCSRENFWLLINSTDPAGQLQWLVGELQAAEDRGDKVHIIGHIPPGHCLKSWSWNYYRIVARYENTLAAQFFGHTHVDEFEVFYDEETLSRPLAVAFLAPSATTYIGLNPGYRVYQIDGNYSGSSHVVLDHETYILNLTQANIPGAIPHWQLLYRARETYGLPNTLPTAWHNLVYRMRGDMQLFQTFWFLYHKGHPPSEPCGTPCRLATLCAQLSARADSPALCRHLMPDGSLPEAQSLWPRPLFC
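Steps: dispense placental human ASM, pin compound, wait 10 min at room temperature, add HMU-PC0 substrate at 9 uM final, incubate 60 min at 37 °C, add stop solution raising pH to 10, read fluorescence.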
* = called active by the depositor; i = inactive; u = inconclusive; x = no result given; ! = not active in a repeat. Sampled rows, rich in hits. Any-hit rate of the full collection: about 19%. Unless noted, calls come from the whole dose curve; as a rule, active = well fitted curve in the direction sought with a large enough effect; inconclusive = small, poorly fitted or top-dose-only effect, or another doubt; inactive = no such curve, though single readings can be large; an effect the other way counts as inactive or inconclusive.

SMILES	HepG2 tox	DT40 TDP1 no CPT	TGFb inhibitor	IL1B secr inh	DT40 TDP1 CPT	ASM inhibitor
Cc1cc(NC(=O)CSc2nc(N)c(NC(=O)c3ccco3)c(=O)[nH]2)no1	1%	25%	-3%	-2	-7%	3%
COc1ccc2nc(-c3ccccc3)cc(C(=O)N3CCC3)c2c1	-2%	16µM*	1%	-18	23µM*	387%
CCN(CC)C(=O)Cn1c(=O)n(Cc2ccc(C(=O)NCc3ccccc3Cl)cc2)c(=O)c2ccccc21	-4%	-16%	-18%	x	-3%	x
Cc1ccc(CNS(=O)(=O)c2ccccc2[N+](=O)[O-])cc1	13%	-6%	6%	-2	-20%	-2%
Cc1cccc(C)c1OCC(O)Cn1c2ccccc2c2ccccc21 (stereo not given)	-97%	21µM*	u	-7	u	-19%
CCN(C)C1CN(Cc2cn(Cc3ccc(F)cc3)nn2)S(=O)(=O)C1 (stereo not given)	x	-15%	x	21	2%	x
CC(NC(=O)Cn1nc(C(=O)O)c2ccccc2c1=O)C12CC3CC(CC(C3)C1)C2 (stereo not given)	-3%	-10%	1%	31	7%	u
O=C(COc1coc(CN2CCN(c3ccccc3)CC2)cc1=O)Nc1cccc(F)c1	11%	-21%	2%	14	-23%	-4%
CN(C)c1ccc(CNC(=O)C2(C)Cc3c(-c4ccc(N(C)C)cc4)ccnc3O2)cc1 (stereo not given)	-7%	18µM*	-5%	-19	u	x
O=C(NC1CC(=O)N(c2ccc(Cl)cc2)C1)c1ccc(S(=O)(=O)N2CCCC2)cc1 (stereo not given)	9%	u	1%	x	u	x
COc1ccc(S(=O)(=O)Nc2ccc(F)cc2)cc1N(C)S(=O)(=O)c1ccc(Cl)cc1	7%	u	u	-94*	u	-3%
CCCCn1c2nc3ccccc3nc2c2c(=O)n(C(C)CC)cnc21 (stereo not given)	2%	23µM*	-10%	u	10µM*	305%
Cc1[nH]nc(Nc2ccc(Br)cc2)c1[N+](=O)[O-]	-15%	18µM*	-21%	-10	21µM*	-9%
COc1ccc(OC)c(NC(=O)C2CCCN(S(=O)(=O)c3ccc4[nH]c(=O)ccc4c3)C2)c1 (stereo not given)	-26%	23µM*	-18%	x	u	x
CCc1ccc(NC(=O)CN2C(C(=O)OC)=C(c3ccccc3)c3ccccc3S2(=O)=O)cc1	-18%	-29%	-2%	x	0%	x
Cc1cc(NC(=O)C2CC(=O)N(c3ccc(Cl)cc3)C2)no1 (stereo not given)	-12%	-5%	19%	17	3%	8%
Cc1cc(CNC(=O)[C@H](C)[C@@H]2C[C@@]2(C)[C@@H](NC(=O)OCc2ccccc2)c2ccccc2)nn1C	-27%	u	-11%	-10	23µM*	1%
CC(C)Cn1c(N)c(C(=O)COC(=O)c2ccc(O)cc2)c(=O)n(C)c1=O	6%	u	-23%	16	-20%	-2%
CCOC(=O)c1c(NC(=O)CSc2nc3ccccc3c(=O)n2-c2ccc(F)cc2)sc(C(C)=O)c1C	-15%	13%	1%	4	-7%	4%
Cc1ccc(Nc2c(N)c(=O)oc3ccccc23)cc1	-18%	26µM*	-2%	1	u	-2%
COc1ccc(-c2noc(CN(C(=O)c3ccc4c(c3)OCO4)C(C)C)n2)cc1OC	-4%	u	32%	-19	u	3%

High-throughput results as filed in PubChem.
